# Bioassay records from PubChem BioAssay.
# This is a sample that favours compounds with a hit; in the whole collection about 2.1% have one here.
# aDG glyco up: alpha-DG glycosylation activation; activation, % at 10 µM; Pro5-aDG cells, alpha-DG glycosylation AlphaScreen (IIH6); 0% Pro5, 100% B10-LARGE cell signal; AID 624168; 0.22% of 360,000 active;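 active = activation of at least 8% versus controls, or a plate z-score of at least 8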;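 note: Pro5 are CHO cells carrying HIG-tagged alpha-DG that lacks glycosylation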
# GalR3 antagonist: antagonists of human GalR3; AID 651719; HEK293 GalR3-CNG cAMP membrane potential fluorescence; galR3 body fused to GalR1 C-terminus; 0.44% of 360,000 active; inhibition, % at 3 µM;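 active = inhibition above the screen-wide average plus 3 SD, cut at about 13% in these data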;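 note: forskolin and galanin both at EC90 stimulate the cells; cAMP rise reported by CNG channel membrane potential dye signal; 0% = forskolin plus galanin with DMSO and 100% = forskolin alone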
# COUP-TFII inh: blocks human COUP-TFII nuclear receptor; HEK293T NGFI-A luciferase reporter, luminescence; 0.7% of 370,000 active; inhibition, % at 8.6 µM; P24468;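 active = inhibition above a per-plate cutoff, mean inhibition of test wells between control levels plus 3 SD, cut at about 38% in these data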;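 note: cells cotransfected with COUP-TFII expression vector driving the NGFI-A reporter; 0% = median of COUP-TF2 test wells and 100% = reporter-only cells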
# Target sequence (P24468 whole entry, looked up): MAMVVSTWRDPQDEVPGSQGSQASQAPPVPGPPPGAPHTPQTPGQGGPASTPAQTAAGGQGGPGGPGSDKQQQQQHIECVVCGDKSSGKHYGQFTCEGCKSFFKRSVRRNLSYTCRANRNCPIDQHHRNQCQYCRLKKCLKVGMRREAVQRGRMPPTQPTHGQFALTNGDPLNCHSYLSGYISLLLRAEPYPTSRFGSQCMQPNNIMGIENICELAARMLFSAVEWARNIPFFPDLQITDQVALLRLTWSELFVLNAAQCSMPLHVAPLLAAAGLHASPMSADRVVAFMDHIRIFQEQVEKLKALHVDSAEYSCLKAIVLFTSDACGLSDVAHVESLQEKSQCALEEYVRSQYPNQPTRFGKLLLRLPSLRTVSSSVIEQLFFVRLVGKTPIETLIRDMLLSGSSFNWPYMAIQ
# Gli-Sufu block: blocks Gli-Sufu signaling in a luciferase reporter; Sufu-KO-LIGHT fibroblasts, Gli luciferase reporter luminescence; 0.74% of 340,000 active; inhibition, % at 5 µM;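 active = inhibition above about 55%, limit read from the data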;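 note: 0% = DMSO-treated cells and 100% = wells with medium but no cells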
# Env fusion inh: HIV envelope-mediated fusion inhibition; HeLa-JRFL Env/CEM21 cell fusion, luciferase; inhibition, % at 12.3 µM; 1.1% of 360,000 active; AID 651610;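 active = mean replicate inhibition score of at least 50 and every replicate individually at or above 50; inconclusive = only one of the two criteria met; inactive = mean below 50 and not all replicates reaching 50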;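 note: 0% = plate neutral controls and 100% = maraviroc near 300 nM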
# GalR3 conf: GalR3 (human) antagonism, confirmation; shares compounds with GalR3 antagonist; 59% of 1,600 active; HEK293 GalR3 CNG cAMP biosensor, membrane potential fluorescence; galR3 fused to GalR1 carboxy tail; challenged with forskolin and galanin at EC90; inhibition, % at 3 µM;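 active = inhibition above the primary screen's cutoff, the mean inhibition of all screened compounds plus 3 SD, cut at about 13% in these data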;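 note: 0% = forskolin plus galanin and 100% = forskolin alone with DMSO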
# HEK-CNG parental: acts as nonspecific agonist in parental HEK-CNG cells; shares compounds with GalR3 antagonist; HEK293-CNG parental cells, cAMP membrane potential fluorescence; normalised: DMSO wells 0%, forskolin wells 100%; activation, % at 3 µM; 10% of 1,600 active; in the data active = activation above about 1.3%
# Numbers without * were called inactive; ? = inconclusive; . = no result shown; [ ] = another dose, or the depositor's remark.
SMILES,aDG glyco up,GalR3 antagonist,COUP-TFII inh,Gli-Sufu block,Env fusion inh,GalR3 conf,HEK-CNG parental
COc1ccc(/C=N/NC(=O)C(Cc2c[nH]c3ccccc23)NC(=O)OCC(C)C)cc1[N+](=O)[O-] (configuration not stated),0,15*,4,3,-22,26*,0
COc1ccc(N/N=C(\C#N)C(N)=O)cc1,0,-4,-6,-1,-31,.,.
Nc1oc2ccccc2c1C(=O)Cc1ccccc1O[C@@H]1O[C@H](CO)[C@@H](O)[C@H](O)[C@H]1O,0,16*,-15,5,.,9,0
C[C@@H]1CN([C@H](C)CO)C(=O)c2cc(NC(=O)Nc3ccc(F)cc3)ccc2O[C@@H](C)CCCCO[C@H]1CN(C)Cc1ccccc1,.,.,.,.,2[16.7 µM],.,.
CC(Oc1ccc(Cl)cc1Cl)c1ccnc2nc(N3CCOCC3)nn12 (configuration not stated),0,.,15,11,28,3,1
O=C(Nc1ccccc1C1CC1)c1cccs1,0,78*,6,-5,.,-9,0
COc1ccccc1NS(=O)(=O)c1ccc(N/N=C(\C)C(C)C)c([N+](=O)[O-])c1,2,33*,-5,42,.,13*,-2
CC1(C)CC(=O)c2c(Cc3ccccc3)noc2C1,0,20*,21,-11,-13,4,1.3*
N#Cc1ccc(NC(=O)Nc2cccc(C#N)c2)cc1,1,-2,5,1,46,.,.
COc1cccc(/C=C2/Sc3ccc(C(=O)NC4CC4)cc3NC2=O)c1,.,-3,23,.,-3,.,.
CNC[C@@H]1Oc2c(NC(=O)Nc3ccc(C(F)(F)F)cc3)cccc2C(=O)N([C@@H](C)CO)C[C@@H]1C,.,.,.,.,6[16.7 µM],.,.
COc1cc2ccccc2c2c1CCCC2=O,0,.,-28,4,.,-6,1
O=C(/C=C/c1ccccc1)NC(NC(=S)Nc1cccc(O)c1)C(Cl)(Cl)Cl (configuration not stated),0,18*,12,-1,-33,17*,-1
COc1ccc(NC(=O)CN(C)CC(=O)c2[nH]c(C)c(C(C)=O)c2C)cc1,0,-6,7,9,.,.,.
CN1CCN(C(=O)C[C@@H]2CC[C@@H]3[C@H](COC[C@H](O)CN3C(=O)C3CCOCC3)O2)CC1,.,.,.,.,-7[16.7 µM],.,.
COc1ccccc1OCC(=O)NNC(=O)C1CCN(c2ncnc3sc(C)c(C)c23)CC1,0,-5,2,-8,.,.,.
N#CCSc1n[nH]c2nc3c(c(=O)n12)C1(CCCC1)Cc1ccccc1-3,0,.,-35,9,.,-4,0
O=C(O)c1ccccc1NS(=O)(=O)c1cccc(-n2sc3ccccc3c2=O)c1,0,33*,14,24,2,23*,0
COc1cccc(NC(=O)N[C@H]2CC[C@@H](CC(=O)N3CCCCC3)O[C@@H]2CO)c1,.,.,.,.,26[16.7 µM],.,.
Fc1cccc(Nc2c3c(nc4ccccc24)CCC3)c1,2,-12,-5,-1,-5,.,.
O=C1C2C3C=CC(C3)C2C(=O)N1c1ccc(Cc2ccncc2)cc1 (configuration not stated),1,-4,27,-3,.,.,.
O=C(N=Nc1c(O)[nH]c2ccc(Br)cc12)c1ccco1,0,-5,-21,.,-10,.,.
Cc1ccc(/C(N)=N/OC(=O)CCC2CCCC2)cc1,0,13*,21,-17,-1,-2,0
CC(c1ccc(Cl)cc1)n1c(-c2ccc3ccccc3n2)n[nH]c1=S (configuration not stated),0,13*,-3,10,.,7,1
COc1ccc(C=C2C(=O)OC(C)(C)OC2=O)cc1OC,0,-6,-13,41,46,.,.
SMILES,aDG glyco up,GalR3 antagonist,COUP-TFII inh,Gli-Sufu block,Env fusion inh,GalR3 conf,HEK-CNG parental
CN1CCN(c2nc3c(c(=O)n(C)c(=O)n3C)n2Cc2ccc(F)cc2)CC1,0,-6,4,4,22,.,.
CSc1ccccc1NC(=O)c1cnc2scc(C)n2c1=O,0,23*,-99,-18,-4,5,0
Cc1sc2ncnc(NCC(c3ccccc3)N(C)C)c2c1C (configuration not stated),0,-7,5,8,9,.,.
CCOC(=O)C(=CNc1ccc(S(N)(=O)=O)cc1)C(=O)OCC,0,13*,-37,-4,12,29*,1
COc1ccc(-c2cc(-c3n[nH]c(=S)n3-c3cccc4ccccc34)[nH]n2)cc1,0,52*,-8,3,-17,49*,0
C[C@H]1CN([C@@H](C)CO)C(=O)c2cc(-c3ccccc3)cnc2O[C@@H]1CN(C)C(=O)c1cccc(F)c1,.,.,.,.,12[16.7 µM],.,.
O=C(Nc1nc(-c2ccc3c(c2)OCCO3)cs1)c1ccc(S(=O)(=O)N2CCCCC2)cc1,0,20*,-4,-3,.,15*,-1
C[C@H]1CN([C@@H](C)CO)S(=O)(=O)c2ccc(-c3ccncc3)cc2O[C@H]1CN(C)C(=O)C1CCC1,.,.,.,.,8[16.7 µM],.,.
CSC1=C(C#N)C(c2ccc3c(c2)OCO3)C2=C(CCCC2=O)N1 (configuration not stated),0,0,17,-5,30,.,.
O=C(NCCN1C(=O)S/C(=C\c2ccc(OC(F)F)cc2)C1=O)c1cnccn1,0,15*,-9,1,.,6,1
CC(=O)c1cccc(CN2CCN(CC=C(C)C)C(CCO)C2)c1 (configuration not stated),0,16*,-24,5,-8,1,0
Cc1cc(C)nc(N2C(=O)CC(C(=O)O)NC2=NCCc2c[nH]c3ccccc23)n1 (configuration not stated),1,14*,-5,-5,.,1,0
COc1ccc(-c2cccc([C@H]3[C@@H]4C=CC[C@@H](C)[C@@H]4C(=O)N3Cc3ccccc3)c2)cc1,0,-4,8,-2,43,.,.
O=C(Nc1ccccc1)NC1(c2cn(CC(=O)N3CCN(c4ccccc4)CC3)nn2)CCCCC1,.,.,.,.,2[16.7 µM],.,.
Cc1noc(C)c1NC(=O)Nc1ccc2c(c1)C(=O)N([C@H](C)CO)C[C@H](C)[C@H](CN(C)Cc1ccncc1)OCCCC[C@H](C)O2,.,.,.,.,-17[16.7 µM],.,.
O=C(C[C@@H]1CC[C@H]2[C@@H](COC[C@H](O)CN2C(=O)C2CC2)O1)NCc1ccccc1Cl,.,.,.,.,9[16.7 µM],.,.
Cc1ccc2[nH]c(=O)c(CN(Cc3nnnn3C3CCCC3)C3CCCCC3)cc2c1,0,14*,-4,-2,-64,1,1
